Screening results from PubChem BioAssay.
In the library only some 5.2% were active in any assay of this set; here they are far more common.
Sfp inh – blocks B. subtilis Sfp PPTase activity. Q9F4F7. Biochemical Sfp PPTase activity, qHTS. Potency, µM, actives largely listed as inhibitors. 310,000 compounds, 3.5% hits. AID 1490;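 also: the enzyme is Sfp with the accession as filed and its product quenches rhodamine fluorescence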
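After 15 min at room temperature with compound, 15 nM Sfp received 5 uM rhodamine-CoA plus 12.5 uM BHQ-2-ybbR (50 mM Hepes pH 7.6, 10 mM MgCl2). Rate came from the fluorescence difference over 30 min, ex 525/em 598 nm.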
VDR inhibitor – vitamin D3 receptor (human) inhibition; 400,000 compounds, 0.93% hits; Potency, µM, hits mostly inhibitors; VDR-SRC2-3 peptide fluorescence polarization, 2 h; P11473
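Two reagent solutions held at 4 deg C in the dark were dispensed, compounds pinned at 23 nl, and the mixture incubated 2 h at room temperature. Read-out: fluorescence polarization of VDR–SRC2-3 peptide binding.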
IDH1 R132H inh – human IDH1 R132H inhibition. O75874. IDH1-R132H enzyme, NADPH consumption, diaphorase/resazurin fluorescence. Potency, µM (doses to about 76.6 µM), most hits filed as inhibitors. 390,000 compounds, 0.093% hits. AID 602179; also: nearly all actives have a fitted effect of over 65% in size
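IDH1-R132H (0.5 ug/mL dispensed) in pH 7.5 Tris buffer was preincubated 30 min with compound, then given a substrate mix of 0.016 mM NADPH and 2 mM alpha-KG for 80 min at room temperature; remaining NADPH was read by diaphorase/resazurin fluorescence.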
TrxR1 substrate – substrates of rat thioredoxin reductase 1 | 390,000 compounds, 0.01% hits | AID 588456 | Potency, µM (top dose mostly 114 µM) | purified TrxR1 substrate turnover, NADPH consumption readout; also: nearly all actives have a fitted effect of over 50% in size
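Rat TrxR1, dispensed at 90 nM, was prereduced with 400 uM NADPH (final) for 5 min at ~22 deg C, then incubated with compound 15 min before 400 uM selenite. A first-read NADPH fluorescence drop versus no-compound background flagged substrates.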
TrxR1 inh – blocks rat thioredoxin reductase 1; 390,000 compounds, 1% hits; O89049; AID 588453; recombinant rTrxR1, NADPH fluorescence consumption, selenite substrate; Potency, µM (doses to about 114 µM), actives largely listed as inhibitors; also: nearly all actives have a fitted effect of over 65% in size
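Rat TrxR1 (90 nM in the dispensed reagent) was pre-reduced with 400 uM NADPH for 5 min at room temperature, then incubated with compound for 15 min. After 400 uM selenite was added, NADPH fluorescence (Ex 340/Em 450 nm) was followed for 8 min.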
PLK1 PBD block – inhibitors of human PLK1 polo-box domain binding; P53350; Plk1 PBD binding of FITC phosphopeptide, fluorescence polarization; Potency, µM, usual class: inhibitors; 360,000 compounds, 2.8% hits; also: series mostly up to about 57 µM; nearly all actives have a fitted effect of over 65% in size
Target sequence (P53350 whole entry, looked up, the tested form may be a part): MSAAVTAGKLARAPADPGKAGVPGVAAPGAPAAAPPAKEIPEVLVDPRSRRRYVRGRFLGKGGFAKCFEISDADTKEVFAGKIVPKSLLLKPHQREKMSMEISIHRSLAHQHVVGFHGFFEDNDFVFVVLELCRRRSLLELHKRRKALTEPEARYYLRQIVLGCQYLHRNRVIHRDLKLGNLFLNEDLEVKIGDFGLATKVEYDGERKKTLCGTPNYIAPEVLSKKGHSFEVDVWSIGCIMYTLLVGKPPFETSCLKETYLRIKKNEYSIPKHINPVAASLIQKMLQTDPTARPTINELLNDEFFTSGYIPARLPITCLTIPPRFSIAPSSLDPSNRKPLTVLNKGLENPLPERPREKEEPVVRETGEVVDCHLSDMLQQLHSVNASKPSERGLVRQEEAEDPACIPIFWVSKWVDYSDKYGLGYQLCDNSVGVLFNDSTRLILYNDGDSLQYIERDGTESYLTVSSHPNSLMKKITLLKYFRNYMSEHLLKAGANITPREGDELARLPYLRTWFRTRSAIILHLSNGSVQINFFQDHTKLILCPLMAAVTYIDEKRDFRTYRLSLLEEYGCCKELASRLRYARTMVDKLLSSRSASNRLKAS
A number is an active result; [ ] = remark or other dose. Calls follow the shape of the dose curve; as a rule, active = well fitted curve in the direction sought with a large enough effect; inconclusive = small, poorly fitted or top-dose-only effect, or another doubt; inactive = no such curve, though single readings can be large; an effect the other way counts as inactive or inconclusive.

For O=C(CNC1CCCCCC1)c1cccs1 the results were Sfp inh inactive, VDR inhibitor inconclusive, IDH1 R132H inh inactive, TrxR1 substrate inactive, TrxR1 inh inactive and PLK1 PBD block 29.9µM.
`Cn1ncc(Cl)c1C(=O)Nc1cccc(Cl)c1` gave Sfp inh 20µM, VDR inhibitor inconclusive, IDH1 R132H inh inactive, TrxR1 substrate inactive, TrxR1 inh inconclusive and PLK1 PBD block 24µM.
`CCCCCCCCCCCCN1[C@@H](CC(=O)O)c2cc(C(F)(F)F)ccc2S1(=O)=O` gave VDR inhibitor inconclusive, IDH1 R132H inh inactive, TrxR1 substrate inactive, TrxR1 inh inactive and PLK1 PBD block 33.6µM.
For CN(C)c1ccc(C2Nc3cccc4cccc(c34)N2)cc1 the results were Sfp inh inactive, VDR inhibitor inactive, IDH1 R132H inh inactive, TrxR1 substrate inactive, TrxR1 inh inactive and PLK1 PBD block inactive.
`CCCOC(=O)c1cccc(Nc2nc(C(=O)OCC)nc3ccccc23)c1` gave VDR inhibitor inactive, TrxR1 substrate inactive and TrxR1 inh inactive.
`O=C(Nc1nccs1)c1csc([C@H]2C[C@H](O)[C@@H](CO)O2)n1` gave PLK1 PBD block inactive.
Screening Cc1cc(C)c2nc(NC(=O)C3CC(=O)N(Cc4ccco4)C3)sc2c1 (stereo not drawn) returned Sfp inh inactive, VDR inhibitor inactive, IDH1 R132H inh inactive, TrxR1 substrate inactive, TrxR1 inh inactive and PLK1 PBD block inactive.
`Cc1cc(C)c(C#N)c(Cl)n1` gave Sfp inh inactive, VDR inhibitor inactive, IDH1 R132H inh inactive, TrxR1 substrate inactive, TrxR1 inh inactive and PLK1 PBD block inactive.
Screening CCCCCCCCCCCCCCCC(=O)OCC(O)C1OC(=O)C(O)=C1O (stereo not drawn) returned Sfp inh inconclusive and VDR inhibitor 5µM.
`CC1(C)Cc2c(sc(NC(=O)C(=O)NCCCN3CCOCC3)c2C#N)CO1` gave Sfp inh 15.8µM, VDR inhibitor inactive, IDH1 R132H inh inactive, TrxR1 substrate inactive, TrxR1 inh inactive and PLK1 PBD block 11.9µM.
`COc1ccc(-c2nc3ccc(NS(=O)(=O)c4ccc(Cl)cc4)cc3o2)cc1` gave VDR inhibitor inactive, TrxR1 substrate inactive and TrxR1 inh inactive.
`COc1ccc(O)c(C(=O)c2cc(SCC(=O)O)c3nc4sc5c(c4c(=O)n3c2)CCCC5)c1` gave Sfp inh inconclusive, VDR inhibitor inactive, IDH1 R132H inh inactive, TrxR1 substrate inactive, TrxR1 inh inactive and PLK1 PBD block 26.7µM.
O=C(C[n+]1cc(Br)cc(Br)c1)c1ccc2ccccc2c1 was read as TrxR1 substrate inactive and TrxR1 inh inconclusive.
Screening COc1ccc(C2CC(=O)c3c([nH]c(C(=O)OCCOc4ccccc4)c3C)C2)cc1OC (stereo not drawn) returned VDR inhibitor inconclusive, IDH1 R132H inh inactive, TrxR1 substrate inactive and TrxR1 inh inactive.
Oc1ccc(Cl)cc1C1C=C(c2ccc3c(c2)OCO3)NC(c2ccc(Cl)cc2)N1 (stereo not drawn) was read as VDR inhibitor inconclusive, TrxR1 substrate inactive and TrxR1 inh inconclusive.
Nc1cc2nn(-c3ccccc3)nc2cc1Cl was read as Sfp inh 40µM, VDR inhibitor inactive, IDH1 R132H inh inactive, TrxR1 substrate inactive, TrxR1 inh inactive and PLK1 PBD block inactive.
`C=CC1=C(C)/C(=C/c2[nH]c(Cc3[nH]c(/C=C4\NC(=O)C(C)=C4C=C)c(C)c3CCC(=O)O)c(CCC(=O)O)c2C)NC1=O` gave Sfp inh 40µM and VDR inhibitor inconclusive.
Cc1ccc(CNC(=O)CCCC(=O)Nc2cc(C)on2)cc1 was read as Sfp inh inactive, VDR inhibitor inconclusive, IDH1 R132H inh inactive, TrxR1 substrate inactive, TrxR1 inh inactive[11.4 µM] and PLK1 PBD block 15µM.
`COc1ccc2c(c1)CC(C(=O)NCCN1CCN(c3cccc(C)c3C)CC1)CO2` (stereo not drawn) gave VDR inhibitor inactive, IDH1 R132H inh inactive, TrxR1 substrate inactive and TrxR1 inh inactive.
Screening Cc1ccc(N(C(C)C(=O)Nc2ccc3c(c2)OCO3)S(C)(=O)=O)cc1 (stereo not drawn) returned Sfp inh inactive, VDR inhibitor inconclusive, IDH1 R132H inh inactive, TrxR1 substrate inactive, TrxR1 inh inactive and PLK1 PBD block 3µM.
For CC(=O)N(c1ccc2oc(=O)sc2c1)S(=O)(=O)c1ccc(C(=O)O)cc1 the results were Sfp inh 56µM, VDR inhibitor 79µM, IDH1 R132H inh inactive, TrxR1 substrate inactive, TrxR1 inh inactive and PLK1 PBD block inconclusive.
Screening CN1/C(=C\C(=O)CSc2nnc(N)s2)C(C)(C)c2ccccc21 returned Sfp inh inactive, VDR inhibitor inactive, IDH1 R132H inh inactive, TrxR1 substrate inactive, TrxR1 inh inactive and PLK1 PBD block inactive.
Screening N#CCn1cnc2c(oc3ccccc32)c1=O returned Sfp inh inactive, VDR inhibitor inactive, IDH1 R132H inh inactive, TrxR1 substrate inactive, TrxR1 inh inactive and PLK1 PBD block inactive.
`O=C(C1=NN[C@@H]2C(=O)N(c3cccc(F)c3)C(=O)[C@H]12)c1ccc2ccccc2n1` gave Sfp inh inactive, VDR inhibitor inactive, IDH1 R132H inh inactive, TrxR1 substrate inactive, TrxR1 inh inactive and PLK1 PBD block inactive.
Screening COc1ccccc1NC(=O)c1nc[nH]c1C(=O)Nc1ccccc1OC returned Sfp inh 56.2µM, VDR inhibitor inactive, IDH1 R132H inh inactive, TrxR1 substrate inactive, TrxR1 inh inactive and PLK1 PBD block inconclusive.
Screening N#Cc1ccc(-c2ccc(C3Nc4ccccc4C(=O)N3O)o2)cc1 (stereo not drawn) returned VDR inhibitor inconclusive, TrxR1 substrate inactive and TrxR1 inh 7.08µM.
`CCc1ccc2oc(-c3cccc(NC(=O)COc4ccccc4Cl)c3)nc2c1` gave VDR inhibitor inactive, IDH1 R132H inh inactive, TrxR1 substrate inactive and TrxR1 inh inactive.
CC(C)Cc1ccc(CC(=O)O)cc1 was read as Sfp inh inconclusive and VDR inhibitor inactive.
